# From PubChem BioAssay AID620 (Sanford-Burnham Center for Chemical Genomics, 2007)
# In all, about 87,000 compounds went through this assay and about 360 (0.41%) were called active. Rule as the data show it: active = cytotoxicity above about 50%; inactive = the rest. This excerpt belongs to a sample that is enriched for actives.
# Test: HT1080 cell viability loss – fluorescence readout (AID 620);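 also: cells exposed to compound overnight then 4 h with Alamar Blue; 0% = vehicle DMSO and 100% = killing control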
# Conditions: at 10 µM, hits give high values
row,Structure (SMILES),cytotoxicity
1,O=C(Nc1cc(Cl)ccc1O)C1CCCO1 (stereo not drawn),-2.4% (inactive)
2,Cc1nc2ccc(NC(=O)Cc3ccsc3)cc2s1,-7.3% (inactive)
3,Cc1cc(NC(=O)CCCSc2nc(-c3ccco3)cc(C(F)(F)F)n2)no1,2.7% (inactive)
4,Cc1ccnc(NC(=O)c2cc(-n3cnnc3)ccc2Cl)c1,12.1% (inactive)
5,COc1ccc(/C=C2\CCc3ccccc3C2=O)cc1Cn1cccn1,-6.8% (inactive)
6,Cc1c(NC(=O)CSc2nc3ccccc3n2C)c(=O)n(-c2ccccc2)n1C,2.7% (inactive)
7,O=C(Nc1ccc(N2CCN(C(=O)c3ccccc3)CC2)c(Cl)c1)c1ccc(Br)o1,22.5% (inactive)
8,O=C(Cn1c(CC(=O)N2CCCC2)nc2ccccc21)NCc1ccccc1,3% (inactive)
9,COc1ccc(NC(=O)Cn2nnc(C(=O)NCc3ccco3)c2N)c(OC)c1,-0.4% (inactive)
10,COc1ccc(-c2c/c(=N\c3nc(-c4ccccc4)c(C)s3)c3ccccc3o2)cc1O,60% (active)
11,CC(=O)N1CCc2cc(S(=O)(=O)NC(C(=O)Nc3nc(C)cs3)C(C)C)ccc21 (stereo not drawn),11.9% (inactive)
12,Cc1cccc(N2CCN(C(=O)c3ccc(CS(=O)(=O)c4ccccc4C)o3)CC2C)c1 (stereo not drawn),51.2% (active)
13,Cc1onc(-c2ccccc2)c1C(=O)Nc1cccc(C#N)c1,-1.8% (inactive)
14,CCOC(=O)c1c(NC(=O)CN(C)C)sc(C(=O)N(CC)CC)c1C,25.3% (inactive)
15,CC(C)Cc1cc(C(=O)Nc2cc(Cl)ccc2Cl)no1,1.8% (inactive)
16,CCOc1ccc(N(C(=O)Cn2nnc3ccccc32)C(C(=O)NC(C)(C)CC)c2cccn2C)cc1 (stereo not drawn),15% (inactive)
17,Nc1nonc1C(=O)NCCNCc1cc(Br)ccc1OCc1ccccc1F,99.7% (active)
18,CCCOc1c(OC)cccc1C1CC(=O)Nc2cc3c(cc21)OCCO3 (stereo not drawn),-3.5% (inactive)
19,COc1ccc(OC)c(NC(=O)CN(c2ccc(C)cc2)S(=O)(=O)c2c(C)noc2C)c1,2.3% (inactive)
20,CC(=O)c1ccc(NC(=O)CSc2nc3nc(C)cc(C)n3n2)cc1,-1.8% (inactive)
21,CCSc1nnc(NC(=O)c2ccc(Br)s2)s1,68.3% (active)
22,CCn1cc(C(=O)NCc2cccs2)c(=O)c2ccc(C)nc21,-4% (inactive)
23,c1ccc(-c2noc(C3CCCCC3)n2)nc1,-7.2% (inactive)
24,COc1cccc(C2c3c(-c4cc(Cl)c(C)cc4O)n[nH]c3C(=O)N2Cc2cccnc2)c1 (stereo not drawn),-4.8% (inactive)
25,Cc1cc(C)c2nc(SCC(=O)N3CC(=O)Nc4ccccc43)c(C#N)cc2c1,70.8% (active)
26,CC1CCC(C(C)C)C(OCC(O)CN2CCOCC2)C1 (stereo not drawn),2.7% (inactive)
27,O=S(=O)(N1CCOCC1)n1nnc2ccccc21,-4.1% (inactive)
28,COc1cc(-c2noc(CCCC(=O)NCc3ccccc3)n2)cc(OC)c1OC,6.8% (inactive)
